Screening data: PubChem, ICCB-Longwood Screening Facility, Harvard Medical School
The entries come from a sample that favours hits as a whole.
Anaer choline gr: choline-fed anaerobic bacterial growth inhibition; Gram-negative bacterium anaerobic choline minimal medium, absorbance growth; active compounds read low; calls only; hit rate 0.2% among 55,000; AID 1963822; call rule not given here
* marks the source's active call; other numbers are inactive results; i = inactive; + = active, no number; ! = not confirmed by another sample.

SMILES	Anaer choline gr
CCn1nccc1C1CCCN1C(=O)Nc1cc(Cl)c(OC)cc1OC (configuration not stated)	i
CC(C)c1cc(NC2CC2)n2nc(-c3cccnc3)nc2n1	i
CC(C)OC(=O)CCC/C=C\C[C@@H]1[C@@H](/C=C/C(=O)COc2cccc(C(F)(F)F)c2)[C@H](O)C[C@@H]1O	i
O=C(Nc1cnn(-c2ncc(N3CCCC3)cn2)c1)NC1CCCC1	i
CN1CCN(c2ccc(NC(=O)c3ccccc3Cl)c(C(=O)O)c2)CC1	i
CCCCN(C)c1ccc(NS(=O)(=O)c2ccc(Br)cc2)c(C(=O)O)c1	i
CN1CCN(c2ccc(NS(=O)(=O)c3ccc(F)cc3)cc2C(=O)O)CC1	i
COC(=O)c1cc(Nc2ccccc2)c2ccccc2n1	i
c1ccc(SCc2nnc3sc(-c4cccnc4)nn23)cc1	+
Cc1cc(C)cc(NC(=O)CC2(CC3=NS(=O)(=O)c4ccccc4N3)CCCC2)c1	i
CC(C)(C)c1csc(-c2csc(S(=O)(=O)Nc3ccc(F)c(Cl)c3)c2)n1	i
Cc1cc2c(cc3n2CC(C)(C(=O)NC2CCCCC2)N(CCc2ccc(Cl)cc2)C3=O)o1 (configuration not stated)	i
CC[N+](CC)(CC)CCOc1ccc(/C=C/c2ccccc2)cc1	+!
COc1cccc(C2Nc3ccccc3-n3cc4c(=O)n(C)c(=O)n(C)c4c32)c1OC (configuration not stated)	i
O=C1Nc2ccccc2C1Cc1ccc(Cl)cc1 (configuration not stated)	+
Cc1nn(-c2ccc3nnc(C)n3n2)c2c1C(c1ccccc1Cl)CC(=O)N2 (configuration not stated)	i
CN1CCN(CCNC(=O)c2cc3n(n2)CCCC3)CC1	i
Cc1[nH]c(C)c(S(=O)(=O)N2CCC(C(=O)N3CCN(C4CCCCC4)CC3)CC2)c1C(=O)N1CCCC1	+
CN(C)CCCn1cc(C2=C(c3c[nH]c4ccccc34)C(=O)NC2=O)c2ccccc21	+!
Cc1noc2ncnc(NC(C)C)c12	i
CC/C=C\C/C=C\C/C=C\CCCCCCCCCC(=O)O	+
O=C1CCCN1CCCNc1nc(C2CC2)nc2c1CCC2	i
Cc1nn(CC(=O)N2CCCC2)c(C)c1S(=O)(=O)N1CCCC(C(=O)N2CCOCC2)C1 (configuration not stated)	i
CCc1nc(OCC(=O)Nc2cc(C)cc(C)c2)c2ccccc2n1	i
COc1ccc(-c2cnn3c(C)cc(C)nc23)cc1S(=O)(=O)NCC(C)C	i
SMILES	Anaer choline gr
CC(C)OC(=O)CCC/C=C\C[C@@H]1[C@@H](/C=C/[C@H](O)CCc2ccccc2)[C@H](O)C[C@@H]1O	+
O=S(=O)(c1ccc(-c2nnc(C3CC3)o2)s1)N1CCCCCC1	i
CCN(CC)CCOc1ccc(Cc2ccccc2)cc1	i
Cn1c(=O)n(C)c2cc(SC3CCCCC3)c(NS(=O)(=O)c3cccc4nsnc34)cc21	i
O=C(NCc1ccnc(N2CCCCC2)c1)Nc1ccc(F)c(Cl)c1	+
O=S(=O)(c1ccc(Br)cc1)N1CCN(c2ccc(N3CCCC3)nn2)CC1	i
CCc1ccc(NC(=O)CSc2nc(-c3ccc(C(C)C)cc3)no2)cc1	i
Cn1c(SCC(N)=O)nc2c(-c3ccccc3)csc2c1=O	i
O=C(Nc1ccc(F)cc1)c1ccc(S(=O)(=O)c2ccc(Br)cc2)nc1	i
CCN1CCCC1CNC(=O)c1c(O)c(Cl)cc(Cl)c1OC (configuration not stated)	i
O=c1[nH]ccn(Cc2ccc(F)cc2)c1=O	i
CC(C)OC(=O)c1sc2nc3c(cc2c1N)CN(C(C)C)CC3	i
COC(=O)C1=C(C)NC(C)=C(C(=O)OCCCN2CCC(c3ccccc3)(c3ccccc3)CC2)[C@@H]1c1cccc([N+](=O)[O-])c1	i
Cc1cc(=O)[nH]c(N2CCN(Cc3ccc4c(c3)OCO4)CC2)n1	i
CN1CCc2c(sc(NC(=O)C3CC3)c2-c2nc3ccccc3s2)C1	i
O=c1ccn(-c2cccc(F)c2)nc1-c1nc(-c2ccc(F)c(Br)c2)no1	i
Cc1noc2c1C(C(C)C)C1=C(CC(c3ccccc3)CC1=O)N2 (configuration not stated)	i
Cc1ccc(NC(=O)CCc2nc(-c3ccc(S(=O)(=O)N4CCCC4)cc3)no2)cc1C	i
O=C(CSc1nc2cc(-c3ccccc3)[nH]c2c(=O)n1Cc1ccccc1)N1CCCCC1	i
Cn1c(=O)n(C)c2cc(NC(=O)Nc3ccc(Cl)cc3)ccc21	i
CCN1CCN(c2ccc(NC(=O)c3ccccc3Cl)c(C(=O)O)c2)CC1	i
CCN(CC)c1ccc(C(=O)NCc2nc3cccnc3n2Cc2ccccc2)cc1	i
O=C(CSc1nnc(-c2cccnc2)o1)Nc1ccc2c(c1)OCO2	+
CCc1ccc(NC(=O)N(C)CCc2noc(-c3ccc(C)cc3)n2)cc1	i
Cc1sc(-c2nc(C(C)C)cs2)cc1S(=O)(=O)N1CCN(c2ccccc2)CC1	i
CCCCC/C=C\C/C=C\C/C=C\CCCCCCC(=O)O	i
CC/C=C\C/C=C\C/C=C\CCCCCCCCCCCC(=O)O	+
Cc1sc2cc(C(=O)N3CCC(N4CCCCC4)CC3)[nH]c2c1CN1CCCCC1	+
